A selection: hits, their analogues and other compounds. The true share with any hit is near 27%.
Cav3 T inh – Cav3.2 calcium influx blockers – cell-based, Fluo-4 calcium fluorescence, FDSS, MLSMR library, primary screen; B-score at 10 µM; Voltage-dependent T-type calcium channel subunit alpha-1H (Homo sapiens), O95180; Cav3.2-expressing cells; stronger effect = lower value; actives 4% (n = 100,000);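 active = single-dose well whose peak fluorescence ratio is a statistical outlier from its plate by either plate-standardised score or position-corrected B-score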
CYP2C9 activ – human CYP2C9 activators, primary screen, biochemical, luminescence | recombinant CYP2C9, luciferin-H conversion; stronger effect = higher value; factor 1 = untreated enzyme, 0 = blocked | activation factor at 5 µM | actives 1.4% (n = 96,000) | AID 1024, 2008;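 active = activation factor of 2 or more for CYP2C9 at a 5 µM dose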;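 also: 0 = sulfaphenazole-blocked wells and 1 = vehicle-only wells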
CYP2C19 act – human CYP2C19 activators, primary screen, biochemical, luminescence. recombinant CYP2C19, luciferin-H EGE luminescence; stronger effect = higher value; 0 = fully inhibited enzyme, 1 = untreated enzyme. activation factor at 5 µM. 96,000 tested, under 10 active;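 active = activation factor of at least 2 at 5 µM in the primary screen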;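 also: 0 = wells with 2.5 mM tranylcypromine and 1 = vehicle-only wells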
CYP2C19 inhib – blockers of cytochrome P450 2C19 activity – biochemical, luminescence, ADME assay, primary screen; CYP2C19 Supersomes, luciferin-H EGE luminescence, 30 min; inhibition, % at 5 µM; actives 21% (n = 96,000); AID 778, 2007;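 active = CYP2C19 inhibition above a set limit at 5 µM in the primary screen, cut at about 50% in these data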;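 also: plate controls were negative control wells for no effect and 2.5 mM tranylcypromine positive control for full effect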
CYP2C9 inh – blockers of cytochrome P450 2C9 activity – biochemical, luminescence, ADME assay, primary screen. AID 777, 2007. CYP2C9 Supersomes, luciferin-H conversion. actives 20% (n = 96,000). inhibition, % at 5 µM. P11712;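 active = blocking of liver enzyme CYP2C9 beyond about 50% at 5 µM, limit read from the data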
* = called active by the depositor; . = not tested or not shown.

SMILES	Cav3 T inh	CYP2C9 activ	CYP2C19 act	CYP2C19 inhib	CYP2C9 inh
CC1=C(C#N)C(c2cccnc2)C2=C(CC(c3ccc(Cl)cc3)CC2=O)N1 (stereo unspecified)	-0.026	0.3	0.1	92*	73*
Cc1ccc(C)c(N=Nc2nc3ccccc3n2C)c1	-0.58	0.7	0.3	66*	32
O=S(=O)(NCC(c1cccnc1)N1CCN(Cc2ccccc2)CC1)c1ccccc1 (stereo unspecified)	1.4	.	.	.	.
CCOc1ccc(-n2c(COc3ccccc3)nnc2SCC(N)=O)cc1	0.62	0.6	0.2	76*	37
O=C(Cc1ccc(S(=O)(=O)N2CCCC2)s1)Nc1nc2c(s1)CCCC2	-3.8*	0.7	0.8	23	30
CC(C)COc1ccc(/C(=N/O)c2ccccc2)cc1	-1.3	0.8	0.9	13	17
CCCN1CCN(C(=O)c2cn(CC(C)C)c(=O)c3cc(OC)c(OC)cc23)CC1	.	0.9	1.1	-6	11
O=C(CSc1ncnc2c1oc1ccccc12)Nc1ccccc1F	-0.0083	0.8	1.1	-13	20
COC(=O)c1ccc(OC)c(CSc2nnc(COc3cccc(C)c3)o2)c1	-3.6	0.1	0	96*	90*
Cc1cccc(C)c1NC(=O)N1C2CCCC1CC(NC(=O)C(C)(C)C)C2 (stereo unspecified)	1.9	0.8	1	1	18
CSCCC(NC(=O)OC(C)(C)C)C(=O)NC(C(=O)NC(CC(C)C)C(N)=O)C(C)C (stereo unspecified)	-1.5	1	1.1	-11	1
COc1ccc(OC)c(-c2csc(N(Cc3ccco3)C(=O)c3cccs3)n2)c1	-3.4	0.2	0.2	78*	85*
Cc1cccc(NC(=O)c2sc(Cl)nc2-c2ccccc2)c1	-0.53	0.5	0.1	91*	54*
Cc1cc(=O)oc2cc(OCC(=O)N3CCCc4ccccc43)ccc12	-0.012	0.2	0.6	44	75*
CCc1nc(OCCN(C)C)c2oc3ccccc3c2n1	0.77	0.9	1.1	-9	6
CC(C)c1ccccc1N=C1SCCN1C1CCS(=O)(=O)C1 (stereo unspecified)	-2.8	0.7	0.4	58*	31
O=C(CCCn1c(SCC(=O)c2ccc(F)cc2)nc2ccccc2c1=O)NCc1ccccc1	-2.5	0.1	0.3	71*	90*
COc1ccc(C2=Nn3c(nnc3-c3ccncc3)SC2)cc1	0.49	0.4	0.7	34	56*
O=C(CCCN1C(=O)c2ccccc2C1=O)Oc1ccc(F)cc1	0.6	0.9	0.3	65*	6
CC1Cc2ccccc2N1C(=O)CN1CCC(n2nnc3cc(C(F)(F)F)ccc32)CC1 (stereo unspecified)	-9.5*	0.6	0.5	50*	44
c1ccc(-c2cc(-c3nnc4n3N=C(c3ccc5ccccc5c3)CS4)[nH]n2)cc1	-1.3	0.5	1	5	49
Cc1cc(C(F)(F)F)nc(NCc2cccnc2)n1	-0.15	.	.	.	.
CCOC(=O)CSc1cc(=O)n(CC)c2ccccc12	1.1	1.1	1	0	-9
COc1ccc(CNC(=O)c2cccc(-c3ccc(C)c4ccccc34)n2)cc1	-0.58	.	.	.	.
Cc1nc2c(C#N)c(C)[nH]n2c(=O)c1Cc1ccccc1	.	0.4	1.1	-9	63*
SMILES	Cav3 T inh	CYP2C9 activ	CYP2C19 act	CYP2C19 inhib	CYP2C9 inh
Cn1c(SCc2cccc3ccccc23)nnc1-c1ccco1	-2.2	1.4	0.2	83*	-40
COc1cc(C)c(Cl)cc1S(=O)(=O)NCCN1CCOCC1	0.028	1.2	0.2	83*	-16
O=C(Nc1ccc2c(c1)OCO2)c1ccc(Br)o1	-0.84	0.4	0.1	85*	60*
Cc1csc(NC(C)c2nc3cc(Cl)c(Cl)cc3n2CCCO)n1 (stereo unspecified)	-0.11	.	.	.	.
C=C(C)COc1ccc(-c2[nH]ncc2-c2ccc(OC)c(OC)c2)c(O)c1	-1.1	0.7	0.9	10	33
CC(=O)c1cccc(S(=O)(=O)N(CCCO)Cc2cc3ccc(C)cc3[nH]c2=O)c1	-3.8	0.3	1	0	71*
CCCCNC(=O)CSc1nc2ccccc2c(=O)n1C1CCCC1	-2	0.4	0.7	26	56*
Cn1nnnc1SCCNCc1ccncc1	0.73	0.6	0.6	44	39
CCCc1cc(-c2[nH]ncc2-c2ccc(C(=O)OCC)o2)c(O)cc1O	-0.081	0	0.3	70*	98*
Cc1ccc(C)n1-c1sccc1C(=O)O	0.25	1	1	-1	2
Cc1nc(SCC(=O)NCC2CCCO2)c2oc3ccccc3c2n1 (stereo unspecified)	1.8	0.8	0.5	52*	18
Cc1[nH]c(=O)cc2ccccc12	0.74	1.1	1	5	-12
COc1cccc(-n2c(=O)[nH]cc(C(=O)Nc3ccc(NC(C)=O)cc3)c2=O)c1	-0.0086	0.9	1	3	5
O=C1c2ccccc2-c2onc3ccc(NCCCn4ccnc4)c1c23	-1.2	0	0.1	92*	97*
CCOC(=O)c1c(CN2CCCCC2)n(C)c2cc(Br)c(O)cc12	0.17	0.7	0.3	71*	25
CCCSc1nc2c(c(=O)n1CC)SC(C)C2 (stereo unspecified)	.	0.5	0.7	31	46
N#C/C(C(=O)NCc1ccccc1)=C1\SC(CCO)C(=O)N1c1ccccc1 (stereo unspecified)	0.82	.	.	.	.
CCCCn1c2nc3ccccc3nc2c2c(=O)n(CCC)cnc21	1.8	0.8	0.8	16	25
COC(=O)CSC1=C(C#N)C(c2ccc(C)cc2)C2=C(CCCC2=O)N1 (stereo unspecified)	0.46	0.7	0.9	7	31
Cc1cnc(SCCc2ccncc2)nc1C	0.58	0.6	0.2	76*	45
CCOc1ccc(OCC)c(C2C(C#N)=C(N)N(c3cccnc3)C3=C2C(=O)CC(C)(C)C3)c1 (stereo unspecified)	-0.012	1	1.1	-14	1
Cc1ccc2nc(/C(C#N)=C\c3ccc(N4CCCCC4)c([N+](=O)[O-])c3)[nH]c2c1	-3.8	0.4	0.4	56*	59*
COC(=O)c1ccccc1OC(=O)c1ccc(Br)o1	0.2	0.8	0.2	76*	16

Screening data: PubChem BioAssay, several laboratories
